# Data from PubChem BioAssay (NCATS).
# Several values for one entry are separate records, joined by “and”; a condition that tells them apart may be missing. Identical values can stand only once. Results filed as inconclusive are left out. Values without a mark were called inactive. Activity calls are given as the source filed them.
# Target: Glucocorticoid receptor (Homo sapiens) (UniProt P04150)
# Assay: qHTS assay for small molecule agonists of glucocorticoid receptor signaling (AID 588532; active means well fitted curve in the direction sought with a large enough effect in the signal ratio, with a control signal flat; the % refers to the signal ratio;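 further: 100% = dexamethasone at 0.1 µM and 0% = DMSO only wells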)
# Conditions: HeLa MMTV-bla, beta-lactamase ratio, agonist, 18 h; active compounds read high; percent of dexamethasone control, DMSO zero
# Procedure, shortened: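 MMTV-bla HeLa, beta-lactamase reporter; medium with 1% charcoal/dextran-stripped FBS; cpds up to 92 uM, 18 h, 37 C; CCF4 readout 460/530 nm; Hill fit → EC50, efficacy vs 0.1 uM dexamethasone = 100%.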
# Chain of Glucocorticoid receptor (Homo sapiens) (P04150 whole entry, looked up): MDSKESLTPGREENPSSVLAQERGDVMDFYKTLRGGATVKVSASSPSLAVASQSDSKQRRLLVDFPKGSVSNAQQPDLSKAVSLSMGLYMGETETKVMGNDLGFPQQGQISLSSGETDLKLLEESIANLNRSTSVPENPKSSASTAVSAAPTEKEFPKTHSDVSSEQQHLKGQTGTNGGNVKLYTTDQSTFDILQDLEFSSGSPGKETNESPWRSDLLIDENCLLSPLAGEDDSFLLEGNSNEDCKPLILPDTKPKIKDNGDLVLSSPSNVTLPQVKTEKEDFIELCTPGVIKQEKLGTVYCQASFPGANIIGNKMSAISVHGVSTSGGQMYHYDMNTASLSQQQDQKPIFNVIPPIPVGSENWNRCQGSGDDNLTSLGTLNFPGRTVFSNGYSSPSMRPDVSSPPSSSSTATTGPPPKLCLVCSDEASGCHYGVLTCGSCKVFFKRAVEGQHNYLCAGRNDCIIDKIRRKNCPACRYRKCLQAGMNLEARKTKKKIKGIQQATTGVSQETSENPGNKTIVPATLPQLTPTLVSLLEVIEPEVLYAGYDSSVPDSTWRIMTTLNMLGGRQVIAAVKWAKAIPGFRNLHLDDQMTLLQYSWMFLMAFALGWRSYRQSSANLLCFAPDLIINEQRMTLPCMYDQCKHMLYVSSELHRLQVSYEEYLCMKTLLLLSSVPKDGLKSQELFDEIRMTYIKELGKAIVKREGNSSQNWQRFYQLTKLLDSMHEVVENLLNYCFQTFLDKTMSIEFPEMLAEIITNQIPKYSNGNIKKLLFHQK
row,SMILES,activation
1,CCC(C)(C)c1ccc(O)cc1,-4.8%
2,Clc1ccc(C(c2ccc(Cl)cc2)C(Cl)(Cl)Cl)cc1,4.79% and 0.666%
3,CCOC(=O)CC(SP(=S)(OC)OC)C(=O)OCC (centres undefined),-4.46% and 3.12% and 14.7%
4,CN1C[C@H](C(=O)N[C@]2(C)O[C@@]3(O)[C@@H]4CCCN4C(=O)[C@H](Cc4ccccc4)N3C2=O)C=C2c3cccc4[nH]cc(c34)C[C@H]21,-6.8%
5,COC(=O)C(c1ccccc1)C1CCCCN1 (centres undefined),2.14%
6,C[C@]1(O)CC[C@H]2[C@@H]3CCC4=CC(=O)CC[C@]4(C)[C@@]3(F)[C@@H](O)C[C@@]21C,0.36%
7,COP(=S)(OC)Oc1ccc(SC)c(C)c1,-2.46% and 5.56%
8,COP(=S)(OC)Oc1cc(Cl)c(Cl)cc1Cl,-3.3%
9,NCCc1ccc(O)cc1,18.1%
10,CC1(C)C(C=C(Cl)Cl)C1C(=O)OC(C#N)c1cccc(Oc2ccccc2)c1 (centres undefined),-2.93%
11,COP(=S)(OC)SCN1C(=O)c2ccccc2C1=O,10.5%
12,CC(C)NC(C)C,-3.7%
13,O=P1(N(CCCl)CCCl)NCCCO1 (centres undefined),2.61% and 1.05%
14,COc1cc(OC)c(OC)cc1C=O,3.74%

# Target: Glucocorticoid receptor (Homo sapiens) (UniProt P04150)
# Assay: qHTS assay for small molecule antagonists of glucocorticoid receptor signaling (AID 588533; active means well fitted inhibition curve with a large enough effect in the signal ratio, with a control signal flat, not every such curve was filed as active; the % refers to the signal ratio;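 further: cells stimulated with 2 nM dexamethasone as agonist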; further: potency means the concentration at half of the fitted maximal effect)
# Conditions: HeLa MMTV-bla, GRE beta-lactamase ratio, antagonist mode, 18 h; series mostly up to 76.8 µM
# Procedure, shortened: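 Antagonist-mode qHTS: compound titrations added to GRE-bla HeLa cells, then dexamethasone 2 nM final; 18 h, 37 C. CCF4 FRET fluorescence normalized to dexamethasone and DMSO; IC50 from Hill fit.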
row,SMILES,Potency
1,C[C@]12CCC(=O)C=C1CC[C@@H]1[C@@H]2CC[C@@]2(C)[C@H]1CC[C@]2(C)O,15.8 µM (active)
2,CCC(C)(C)c1ccc(O)cc1,inactive
3,Nc1nc(N)nc(NC2CC2)n1,inactive
4,Clc1ccc(C(c2ccc(Cl)cc2)C(Cl)(Cl)Cl)cc1,inactive
5,CCOC(=O)CC(SP(=S)(OC)OC)C(=O)OCC (centres undefined),inactive
6,COC(=O)C(c1ccccc1)C1CCCCN1 (centres undefined),inactive
7,C[C@]1(O)CC[C@H]2[C@@H]3CCC4=CC(=O)CC[C@]4(C)[C@@]3(F)[C@@H](O)C[C@@]21C,10 µM (active)
8,COP(=S)(OC)Oc1ccc(SC)c(C)c1,inactive
9,COP(=S)(OC)Oc1cc(Cl)c(Cl)cc1Cl,inactive
10,NCCc1ccc(O)cc1,inactive
11,CC1(C)C(C=C(Cl)Cl)C1C(=O)OC(C#N)c1cccc(Oc2ccccc2)c1 (centres undefined),inactive
12,COP(=S)(OC)SCN1C(=O)c2ccccc2C1=O,inactive
13,CC(C)NC(C)C,inactive
14,O=P1(N(CCCl)CCCl)NCCCO1 (centres undefined),inactive
15,COc1cc(OC)c(OC)cc1C=O,inactive
